Where a name gives a salt, the structure may show the parent alone.
Each molecule was assayed on Staphylococcus aureus Sa2 (MRSA, cystic fibrosis isolate) (assay: growth reduction vs untreated control (viable cell count); higher = stronger antibacterial activity; extreme values may be limits of the assay). Settings: 0.1 mM; 24 h.
Description: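 Single-dose screen of the MedChem Express Drug Repurposing Library (0.1 mM, 1% DMSO) against planktonic MRSA S. aureus Sa2 (CF isolate) in TSB in 96-well plates, 37 °C aerobic, 24 h. Assays were run in triplicate and repeated twice.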
CCN(CC)CC#CCOC(=O)C(O)(c1ccccc1)C1CCCCC1 (centres undefined) [Oxybutynin (chloride)] was tested, and the growth reduction was 91%.
In the case of C[C@@H](NCCCc1cccc(C(F)(F)F)c1)c1cccc2ccccc12 [Cinacalcet (hydrochloride)], the growth reduction is reported as 100%.
CC(C)=CCC/C(C)=C/CC/C(C)=C/CSc1ccccc1C(=O)O [Salirasib] was tested, and the growth reduction was 100%.
Work on CCCCCCCCc1ccc(CCC(N)(CO)CO)cc1 [Fingolimod (hydrochloride)] yielded a growth reduction of 100%.
O=C1Nc2ccc(Cl)cc2[C@@](C#CC2CC2)(C(F)(F)F)O1 [Efavirenz] showed a growth reduction of 98%.
With Cc1ccc(C(=O)N(CCCN)[C@@H](c2oc3cc(Cl)ccc3c(=O)c2Cc2ccccc2)C(C)C)cc1 the growth reduction was 100%.
CC(OC(=O)NCC1(CC(=O)O)CCCCC1)OC(=O)C(C)C (centres undefined) [Gabapentin enacarbil] showed a growth reduction of 93%.
Work on Oc1c(Br)cc(Br)c2cccnc12 [Broxyquinoline] yielded a growth reduction of 100%.
CN[C@H]1CN(c2ccc3c(=O)c(C(=O)O)cn(-c4nccs4)c3n2)C[C@@H]1OC [Voreloxin (Hydrochloride)] gave a growth reduction of 100%.
For CCc1nc(-c2cccc(C)c2)c(-c2ccnc(NC(=O)c3ccccc3)c2)s1, the growth reduction was 100%.
For COC(=O)[C@]12CCC(C)(C)C[C@H]1[C@H]1C(=O)C=C3[C@@]4(C)C=C(C#N)C(=O)C(C)(C)[C@@H]4CC[C@@]3(C)[C@]1(C)CC2 [Bardoxolone methyl], the growth reduction was 100%.
With CCN1CCN(Cc2ccc(-c3cc4c(N[C@H](C)c5ccccc5)ncnc4[nH]3)cc2)CC1 the growth reduction was 100%.
O=C(Nc1ncc(SCCN2CCCC2)s1)[C@]1(c2ccc(S(=O)(=O)C3CC3)cc2)C[C@H]1C1CCCCC1 [Globalagliatin] showed a growth reduction of 100%.
Molecule C#C[C@]1(O)CC[C@H]2[C@@H]3CCc4cc(OC)ccc4[C@H]3CC[C@@]21C [Mestranol] has a growth reduction of 93%.
CC1=C(/C=C/C(C)=C/C=C/C(C)=C/C(=O)Nc2ccc(O)cc2)C(C)(C)CCC1 [Fenretinide] showed a growth reduction of 100%.
Cc1ccc(C(=O)c2cc(O)c(O)c([N+](=O)[O-])c2)cc1 [Tolcapone] was tested, and the growth reduction was 100%.
Cn1cc(-c2ccncc2)c(-c2ccc(OCc3ccc4ccccc4n3)cc2)n1 [Mardepodect] was tested, and the growth reduction was 93%.
For O=C1[C@H](CC[C@H](O)c2ccc(F)cc2)[C@@H](c2ccc(O)cc2)N1c1ccc(F)cc1 [Ezetimibe], the growth reduction was 91%.
Work on NC1=NCC2c3ccccc3Cc3ccccc3N12 (centres undefined) [Epinastine] yielded a growth reduction of 100%.
For COc1cc([C@H]2C(C#N)=C(N)Oc3c2ccc(N)c3N)cc(Br)c1OC [Crolibulin], the growth reduction was 100%.
With C[C@H](Nc1cc(-c2cnn(C)c2)cc(Nc2cnccn2)n1)c1ccc(F)cc1 [Ilginatinib] the growth reduction was 94%.
In the case of CC1=CC(=O)c2ccccc2C1=O [Menadione], the growth reduction is reported as 100%.
Molecule Cc1ccc(-c2c(C(=O)CCl)n(CCCO)c3ncnc(N)c23)cc1 has a growth reduction of 100%.
For O=C(NCc1ccc(Oc2ccccc2)cc1)c1nc(-c2cc(Br)c(O)c(Br)c2)no1, the growth reduction was 100%.
In the case of Nc1ccc(S(=O)(=O)Nc2cnc3c(Cl)cccc3n2)cc1 [Chloroquinoxaline sulfonamide], the growth reduction is reported as 99%.
With CNC(=O)c1ccc(Nc2ncc(C(F)(F)F)c(NCc3nccnc3N(C)S(C)(=O)=O)n2)cc1 [Defactinib] the growth reduction was 95%.
O=C(NS(=O)(=O)c1ccc(Br)s1)c1ccc(Cl)cc1Cl [Tasisulam] was tested, and the growth reduction was 100%.
O=C(c1ccc(F)c(F)c1Nc1ccc(I)cc1F)N1CC(O)([C@@H]2CCCCN2)C1 [Cobimetinib] gave a growth reduction of 100%.
For Cc1ccc(NC(=O)c2ccc(CN3CCN(C)CC3)cc2)cc1Nc1nc(-c2cccnc2)cs1 [Masitinib (mesylate)], the growth reduction was 100%.
Work on COc1cc(/C=C/c2ccc(O)cc2)cc(OC)c1 [Pterostilbene] yielded a growth reduction of 100%.
Molecule CC(=O)Oc1cccc2c1C(=O)c1c(OC(C)=O)cc(C(=O)O)cc1C2=O [Diacerein] has a growth reduction of 100%.
O=C(O)c1ccccc1Nc1cccc(C(F)(F)F)c1 [Flufenamic acid] gave a growth reduction of 98%.
For Nc1ccn([C@@H]2O[C@H](CO)[C@@H](O)C2(F)F)c(=O)n1 [Gemcitabine (hydrochloride)], the growth reduction was 100%.
In the case of CCCCCCNC(=O)n1cc(F)c(=O)[nH]c1=O [Carmofur], the growth reduction is reported as 100%.
With C=C1CC[C@H](O)C/C1=C/C=C1\CCC[C@]2(C)[C@@H]([C@H](C)/C=C/[C@H](C)C(C)C)CC[C@@H]12 [Vitamin D2] the growth reduction was 100%.
Work on OC(c1cc(C(F)(F)F)nc2c(C(F)(F)F)cccc12)C1CCCCN1 (centres undefined) [Mefloquine (hydrochloride)] yielded a growth reduction of 100%.
CC(=O)OC[C@H]1O[C@@H]([S-])[C@H](OC(C)=O)[C@@H](OC(C)=O)[C@@H]1OC(C)=O.CCP(CC)CC.[Au+] [Auranofin] was tested, and the growth reduction was 100%.
Work on CN(CCCCCCCCCCN(C)C(=O)Oc1cccc([N+](C)(C)C)c1)C(=O)Oc1cccc([N+](C)(C)C)c1 [Demecarium Bromide] yielded a growth reduction of 98%.
CC1(C)CCC2=C(O1)c1ccccc1C(=O)C2=O [β-Lapachone] gave a growth reduction of 100%.
